The values that follow come from PubChem BioAssay (NCI).

Assay [1] can be described thus: NCI Yeast Anticancer Drug Screen. Data for the rad50 strain (AID 155).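 Note: 0% = growth of vehicle-only cultures of the same strain.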 Conditions: S. cerevisiae rad50 strain growth inhibition; at 50.0 µM; hits give high values. In a few lines: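 Inhibition values express reduced yeast growth in compound-treated cultures relative to vehicle-treated controls.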
A short description of assay [2]: NCI Yeast Anticancer Drug Screen. Data for the mec2-1 strain (AID 157). Conditions: S. cerevisiae mec2-1 strain, at 50.0 µM, hits give high values. The procedure, abridged: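 Compounds were applied to mec2-1 yeast cells. Their growth was then compared with that of vehicle-treated cultures to give growth inhibition.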
Assay [3] can be described thus: NCI Yeast Anticancer Drug Screen. Data for the sgs1 mgt1 strain (AID 161).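 Note: 0% = growth of cultures given vehicle only.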 Conditions: S. cerevisiae sgs1 mgt1 strain, at 50.0 µM, hits give high values. In a few lines:
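Growth of a repair-deficient yeast mutant was monitored after compound treatment and expressed as inhibition relative to vehicle-treated cultures.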

Assay [4] is described as follows: NCI Yeast Anticancer Drug Screen. Data for the cln2 rad14 strain (AID 165).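 Note: 0% = growth equal to vehicle treated cultures.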 Conditions: S. cerevisiae cln2 rad14 strain, at 50.0 µM, hits give high values. In a few lines:
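Strain: cln2 rad14 yeast, altered in cell cycle control and DNA damage repair. Read-out: growth inhibition vs vehicle.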

A short description of assay [5]: NCI Yeast Anticancer Drug Screen. Data for the bub3 strain (AID 167). Conditions: S. cerevisiae bub3 mutant strain, at 50.0 µM, hits give high values. In a few lines: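 Steps: expose the mutant yeast strain to compound; grow alongside vehicle-treated cultures; measure growth; express inhibition against the vehicle cultures.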
A short description of assay [6]: NCI Yeast Anticancer Drug Screen. Data for the mlh1 rad18 strain (AID 175). Conditions: S. cerevisiae mlh1 rad18 strain growth inhibition; at 50.0 µM; hits give high values. The procedure, abridged:
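A repair-deficient yeast strain is exposed to test compound, and growth is scored relative to vehicle-treated controls.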

Compounds without any hit were thinned out: in the full panel of roughly 79,000, 15% have a hit. Unmarked numbers belong to inactive results. Activity calls are given as the source filed them. Cut-off read from the data, not from the text of the source: active = growth inhibition above about 70%; inactive = the rest.

For `CC(C)(C)OC(=O)C1CCC/C1=N/Nc1ccc([N+](=O)[O-])cc1[N+](=O)[O-]` (stereo not given), the growth inhibition is -38.3% in assay [1]; -46% in assay [2]; 10.3% in assay [3]; 24.2% in assay [4]; 20.7% in assay [5]; -11.6% in assay [6].

As to `Cc1cc(O)c(C=NC(=S)c2ccccc2)c(=O)o1`, the growth inhibition was -14.1% in assay [1]; -32% in assay [2]; 10.2% in assay [3]; 5.3% in assay [4]; 4.55% in assay [5]; -40.4% in assay [6].

Consider `Nc1ccccc1N=Cc1cc(F)ccc1[N+](=O)[O-]`, for which the growth inhibition in assay [1] is 0.05%; in assay [2] it was 4.4%; in assay [3], 28.2%; in assay [4], -48.9%; in assay [5], 4.4%; in assay [6], 1.35%.

Regarding `COc1ccccc1N1C(=O)/C(=N\OC(=O)c2c(-c3c(Cl)cccc3Cl)noc2C)SC1=S`, the growth inhibition was -13.9% in assay [1]; -26.6% in assay [2]; -19.5% in assay [3]; 11% in assay [4]; -34.8% in assay [5]; -0.2% in assay [6].

As for `c1ccc(O[Si](Oc2ccccc2)(Oc2ccccc2)Oc2ccccc2)cc1`, the growth inhibition in assay [1] was 5.65%; in assay [2], -18.7%; in assay [3], 5.5%; in assay [4] it was 5.1%; in assay [5], -7.3%; in assay [6], 6.05%.

For the compound `C1=NCCN=Cc2ccccc2O/N=N/Oc2ccccc21`, the growth inhibition in assay [1] was -14.9%; in assay [2] it was -1.95%; in assay [3] it was -0.85%; in assay [4], -44.4%; in assay [5], 15.4%; in assay [6] it was -4.7%.

For the compound `COc1ccc(CCCCl)c(C2=NCCc3ccccc32)c1`, the growth inhibition was 25.2% in assay [1]; 12.7% in assay [2]; -17.3% in assay [3]; 12.2% in assay [4]; -0.55% in assay [5]; 1.95% in assay [6].

Turning to `CC(C)(C)OC(=O)NCCNC(=O)OCc1ccccc1`, the growth inhibition in assay [1] is 4.25%; in assay [2], -12.2%; in assay [3], -16.7%; in assay [4], 4.45%; in assay [5], -3.5%; in assay [6], -0.25%.

For `O=S(=O)(c1ccc(NC(=S)N2CCOCC2)cc1)N1CCCCC1`, the growth inhibition is -3.45% in assay [1]; 1.1% in assay [2]; -10.1% in assay [3]; 1.6% in assay [4]; -5.95% in assay [5]; 8.65% in assay [6].

In the case of `O=c1[nH]c(=O)c2nc[nH]c(=O)c2[nH]1`, the growth inhibition in assay [1] is -8.55%; in assay [2] it was -8.45%; in assay [3], -4.2%; in assay [4] it was -3.55%; in assay [5], -11.6%; in assay [6], -13.2%.

With `CN(C)CCSc1nc2ccccc2s1`, the growth inhibition in assay [1] is 7.6%; in assay [2] it was 6.55%; in assay [3], 28.7%; in assay [4], 13.3%; in assay [5] it was -16.6%; in assay [6], 31.1%.

`CN(C)CCCc1cccc2[nH]c3c(c12)CN(C)CC3`: the growth inhibition was 22% in assay [1]; -5% in assay [2]; 23.6% in assay [3]; 7.85% in assay [4]; 7.45% in assay [5]; -26% in assay [6].

As for `Nc1c2ccccc2nc2nccnc12`, the growth inhibition was 3.6% in assay [1]; 2.65% in assay [2]; 5.95% in assay [3]; 16.9% in assay [4]; -3% in assay [5]; 30.4% in assay [6].

With `O=C(c1ccccc1)N1OCCC1Nc1ccc(Br)cc1` (stereo not given), the growth inhibition in assay [1] is -9.85%; in assay [2] it was -7.45%; in assay [3] it was -3.95%; in assay [4], 13.6%; in assay [5], -15%; in assay [6], 3.65%.

On to `COc1cccc(NC(=S)/C(=C(/[O-])c2ccc([N+](=O)[O-])cc2)[n+]2cccc3ccccc32)c1`, for which the growth inhibition was 26.1% in assay [1]; 19.2% in assay [2]; 22.1% in assay [3]; 33.2% in assay [4]; 28.2% in assay [5]; 10.5% in assay [6].

Take `O=C(COC(=O)C(CC(=O)c1ccccc1)Cc1ccccc1)c1ccc(-c2ccccc2)cc1` (stereo not given): the growth inhibition in assay [1] was 25.7%; in assay [2], 25.3%; in assay [3], 6%; in assay [4], 30.8%; in assay [5], 35.4%; in assay [6], 13.3%.

For the compound `O=c1cc(-c2ccc(Cl)cc2)oc(-c2ccc(Cl)cc2)c1`, the growth inhibition is 5.5% in assay [1]; -7.65% in assay [2]; 4.05% in assay [3]; -35.9% in assay [4]; 0.7% in assay [5]; 2.8% in assay [6].

Take `CC1=CC(=O)C(=O)C2=C1OC1(C2)C(C)CCC2C3(C)CCC(O)C(C)(C)C3CCC21C` (stereo not given): the growth inhibition was 86.5% (active) in assay [1]; 89.8% (active) in assay [2]; 89.1% (active) in assay [3]; 88.2% (active) in assay [4]; 86.3% (active) in assay [5]; 87.2% (active) in assay [6].

Turning to `COc1ccc(C(=O)N/N=C/c2ccccc2OC)cc1`, the growth inhibition was -3.1% in assay [1]; 31% in assay [2]; 25.4% in assay [3]; -10.6% in assay [4]; 27.9% in assay [5]; 32% in assay [6].

In the case of `O=[N+]([O-])c1ccc(/C(CBr)=N/N2CCCCCC2)cc1`, the growth inhibition was -1.05% in assay [1]; -16.9% in assay [2]; -19.7% in assay [3]; 7.9% in assay [4]; -15.8% in assay [5]; -4.55% in assay [6].
